In publication PMC4336329 (PLoS ONE, 2015):
The whole screen tested about 310,000 compounds, of which about 14,000 (4.5%) showed an effect of 50% or more. The effect is printed as a negative number. Only a selection was taken, and strong results are over-represented in it overall.
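Also: peak tail current of the secondary pulse compared with the same well before compound.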

Each compound was assayed against human ether-à-go-go-related gene (hERG) potassium channel (human, UniProt Q12809) (assay: primary screen, population patch clamp on CHO cells stably expressing hERG; higher = less effect of the substance).
human ether-à-go-go-related gene (hERG) potassium channel, sequence (Q12809 whole entry, looked up): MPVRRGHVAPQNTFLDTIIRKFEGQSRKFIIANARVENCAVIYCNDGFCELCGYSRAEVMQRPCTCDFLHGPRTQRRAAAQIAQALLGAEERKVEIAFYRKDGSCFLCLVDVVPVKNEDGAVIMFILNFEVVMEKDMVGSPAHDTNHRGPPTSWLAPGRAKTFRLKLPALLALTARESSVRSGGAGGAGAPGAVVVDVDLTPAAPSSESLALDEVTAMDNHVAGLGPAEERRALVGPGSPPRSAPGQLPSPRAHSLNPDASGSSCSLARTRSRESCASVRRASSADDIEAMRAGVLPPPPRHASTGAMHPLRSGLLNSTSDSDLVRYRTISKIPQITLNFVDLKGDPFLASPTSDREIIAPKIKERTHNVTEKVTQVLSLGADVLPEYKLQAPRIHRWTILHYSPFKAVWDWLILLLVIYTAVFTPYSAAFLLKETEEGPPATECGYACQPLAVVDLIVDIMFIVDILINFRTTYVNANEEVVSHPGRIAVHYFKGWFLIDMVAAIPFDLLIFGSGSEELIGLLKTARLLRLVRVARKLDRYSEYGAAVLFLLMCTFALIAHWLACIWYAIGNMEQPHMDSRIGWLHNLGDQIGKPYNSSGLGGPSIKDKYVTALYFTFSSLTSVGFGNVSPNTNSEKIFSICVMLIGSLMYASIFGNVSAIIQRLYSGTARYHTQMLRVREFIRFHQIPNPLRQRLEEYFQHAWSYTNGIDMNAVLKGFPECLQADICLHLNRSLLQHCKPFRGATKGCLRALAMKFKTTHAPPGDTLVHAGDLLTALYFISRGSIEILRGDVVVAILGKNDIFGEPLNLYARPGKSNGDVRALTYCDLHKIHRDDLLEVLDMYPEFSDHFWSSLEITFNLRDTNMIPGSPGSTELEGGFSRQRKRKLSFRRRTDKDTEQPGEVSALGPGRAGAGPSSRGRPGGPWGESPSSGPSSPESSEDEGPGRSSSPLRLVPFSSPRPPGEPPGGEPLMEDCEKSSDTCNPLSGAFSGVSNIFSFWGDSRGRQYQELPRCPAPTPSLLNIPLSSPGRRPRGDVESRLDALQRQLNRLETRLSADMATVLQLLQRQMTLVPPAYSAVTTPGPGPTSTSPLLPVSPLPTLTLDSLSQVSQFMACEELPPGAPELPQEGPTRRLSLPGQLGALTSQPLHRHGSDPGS
For Cc1ccc(N2CC(C(=O)NCc3ccccn3)CC2=O)cc1 (centres unmarked), the “hERG current change (%, negative = inhibition) at 10uM” value was 5.36%. For COc1ccc(OCC(=O)N2CCN(S(=O)(=O)c3ccc(Cl)cc3)CC2)cc1, the “hERG current change (%, negative = inhibition) at 10uM” value was -22.9%. In the case of CCOc1ccc2nc(NS(=O)(=O)Cc3ccccc3)sc2c1, the “hERG current change (%, negative = inhibition) at 10uM” value is reported as 9.15%. CCCn1c(N)c(C(c2ccc(C(=O)OC)cc2)N2CCN(c3ccccc3)CC2)c(=O)[nH]c1=O (centres unmarked) was tested, and the “hERG current change (%, negative = inhibition) at 10uM” value was -9.93%. For COc1cccc(NC(=O)CSc2nnc(-c3ccoc3C)n2C)c1, the “hERG current change (%, negative = inhibition) at 10uM” value was 4.35%. In the case of C/C(CC(=O)Nc1ccccn1)=N\NC(=O)c1ccccc1O, the “hERG current change (%, negative = inhibition) at 10uM” value is reported as 6.73%. With CCN1CCN(CCCN(Cc2cccs2)C(=S)Nc2ccccc2C)CC1 the “hERG current change (%, negative = inhibition) at 10uM” value was -54.4%. In the case of COCCCNC(=S)Nc1ccc2nc3n(c(=O)c2c1)CCCCC3, the “hERG current change (%, negative = inhibition) at 10uM” value is reported as 7.89%. For CCn1cnc2sc(C(=O)Oc3cccc(C)c3)c(C)c2c1=O, the “hERG current change (%, negative = inhibition) at 10uM” value was 19.9%. In the case of Cc1cc(C)c2oc(-c3ccc(C)c(NC(=S)NC(=O)/C=C/c4ccco4)c3)nc2c1, the “hERG current change (%, negative = inhibition) at 10uM” value is reported as 11.2%. For Cc1ccc2sc(N(CCCN(C)C)C(=O)c3ccc(S(=O)(=O)N4CCCCCC4)cc3)nc2c1C.Cl, the “hERG current change (%, negative = inhibition) at 10uM” value was -23.4%. Cc1ccc(-c2cc(C(=O)N3CCN(C(=O)c4ccco4)CC3)[nH]n2)cc1C was tested, and the “hERG current change (%, negative = inhibition) at 10uM” value was 5.83%. In the case of CCOC(=O)C1(CCc2ccccc2)CCN(Cc2cnc(N(C)C)s2)CC1, the “hERG current change (%, negative = inhibition) at 10uM” value is reported as -83%. O=C(Nc1ccc(F)cc1)c1cccc(C(=O)Nc2ccc(F)cc2)c1 was tested, and the “hERG current change (%, negative = inhibition) at 10uM” value was -28.4%. In the case of CN(CC(=O)Nc1ccc(Cl)c(C(F)(F)F)c1)C(=O)CCN1C(=O)C2CC=CCC2C1=O (centres unmarked), the “hERG current change (%, negative = inhibition) at 10uM” value is reported as -37.2%. COc1ccc(Oc2ncccc2[N+](=O)[O-])cc1 was tested, and the “hERG current change (%, negative = inhibition) at 10uM” value was 6.57%. With Cc1nnc(SCC(=O)NC2CCCCC2)s1 the “hERG current change (%, negative = inhibition) at 10uM” value was 10.7%. For Cc1ncc(CN2CCCC(C(=O)c3ccc(C(C)(C)C)cc3)C2)s1 (centres unmarked), the “hERG current change (%, negative = inhibition) at 10uM” value was -72.8%. For CCn1ncc(/C=C/C(=O)c2ccccc2)c1C, the “hERG current change (%, negative = inhibition) at 10uM” value was 5.83%. For CCn1c(CNC(=O)c2ccc(Cl)cc2)nnc1SCC(=O)NC1=NCCS1, the “hERG current change (%, negative = inhibition) at 10uM” value was 18%. For CCN1CCN(c2ccc(S(=O)(=O)N3CCCCC3)cc2NC(=O)c2cccc(C)c2)CC1, the “hERG current change (%, negative = inhibition) at 10uM” value was -37.4%. For CCN(CC(=O)Nc1ccccc1OC)C(=O)c1ccc(N(C)S(=O)(=O)c2ccc(C)cc2)cc1, the “hERG current change (%, negative = inhibition) at 10uM” value was -62.2%. In the case of O=P1(Nn2cnnc2)C=C(c2ccccc2)OC(c2ccccc2)=C1, the “hERG current change (%, negative = inhibition) at 10uM” value is reported as -20.8%. CC(C)(C)c1ccc(C(=O)N/C(=C\c2cccs2)C(=O)N2CCOCC2)cc1 was tested, and the “hERG current change (%, negative = inhibition) at 10uM” value was -7.22%. For O=C(c1ccc([N+](=O)[O-])cc1)N1CCN(C(=O)c2cccs2)CC1, the “hERG current change (%, negative = inhibition) at 10uM” value was -70.3%. In the case of O=C(O)CCC(=O)N1CCC(n2nnc3cc(C(F)(F)F)ccc32)CC1, the “hERG current change (%, negative = inhibition) at 10uM” value is reported as 10.5%. With CN(C)CCCN(C(=O)c1ccc(S(=O)(=O)N(C)C2CCCCC2)cc1)c1nc2ccc(F)cc2s1.Cl the “hERG current change (%, negative = inhibition) at 10uM” value was -71.9%. For COc1ccccc1N1CCN(C(=O)Nc2cccc(Cl)c2)CC1, the “hERG current change (%, negative = inhibition) at 10uM” value was -28.2%. In the case of CN(CCCN1CCOCC1)C(=O)c1cc(COc2cccc(C(F)(F)F)c2)on1, the “hERG current change (%, negative = inhibition) at 10uM” value is reported as -40.5%. With CCCCc1ccc(-n2c(Cc3cccs3)n[nH]c2=S)cc1 the “hERG current change (%, negative = inhibition) at 10uM” value was -56.3%. CC(C(=O)Nc1ncn[nH]1)N1C(=O)c2ccccc2C1=O (centres unmarked) was tested, and the “hERG current change (%, negative = inhibition) at 10uM” value was 17.4%. In the case of O=C(NC1CC1)c1cccc(Br)c1, the “hERG current change (%, negative = inhibition) at 10uM” value is reported as 0.381%. For COc1ccc(/C=N/Nc2cc(C)nc3ccccc23)cc1, the “hERG current change (%, negative = inhibition) at 10uM” value was -63.3%. With O=C(CNC(=O)c1cccs1)N/N=C/c1cccc(Cl)c1 the “hERG current change (%, negative = inhibition) at 10uM” value was -5.74%. With COC(=O)c1ccc(/C=N/NS(=O)(=O)c2cc(C)ccc2C)cc1 the “hERG current change (%, negative = inhibition) at 10uM” value was -0.827%. In the case of Cc1ccc(-n2c(C)cc(/C=N/NC(=O)c3ccncc3)c2C)cc1C, the “hERG current change (%, negative = inhibition) at 10uM” value is reported as 17.3%. With COc1ccccc1CN1CCC(CNS(=O)(=O)c2cc(-c3cc(C)no3)ccc2OC)CC1 the “hERG current change (%, negative = inhibition) at 10uM” value was -58.2%. In the case of CC(=O)Nc1ccc2nc(CN3CCN(Cc4ccc(F)cc4)C(CCO)C3)ccc2c1 (centres unmarked), the “hERG current change (%, negative = inhibition) at 10uM” value is reported as -28.8%. In the case of CC(=O)N1CCN(C(=O)c2cc3ccccc3o2)CC1, the “hERG current change (%, negative = inhibition) at 10uM” value is reported as 20.1%. For COC(=O)c1cn(CC(=O)Nc2ccc(OC)cc2)c2ccccc12, the “hERG current change (%, negative = inhibition) at 10uM” value was 8.2%. For Cc1nc([N+](=O)[O-])c(SCC(N)=O)n1Cc1ccccc1, the “hERG current change (%, negative = inhibition) at 10uM” value was 27.8%. For COCC(=O)Nc1nnc(COc2ccc(Cl)cc2)s1, the “hERG current change (%, negative = inhibition) at 10uM” value was -0.556%. With COc1ccc(S(=O)(=O)Nc2ccc(-n3cnnn3)cc2)cc1[N+](=O)[O-] the “hERG current change (%, negative = inhibition) at 10uM” value was 0.00208%. O=P1(O)C=C(c2ccccc2)OC(c2ccccc2)=C1 was tested, and the “hERG current change (%, negative = inhibition) at 10uM” value was 23.9%. For CCN(C(=O)COC(=O)c1cc(-c2ccccc2)nn1-c1ccccc1)C1CCS(=O)(=O)C1 (centres unmarked), the “hERG current change (%, negative = inhibition) at 10uM” value was -12.8%. For O=[N+]([O-])c1ccc(Oc2ccc(S(=O)(=O)N3CCOCC3)cc2)cc1, the “hERG current change (%, negative = inhibition) at 10uM” value was -63.4%. In the case of CSc1ccc(/C=N/n2c(C)cc(C)cc2=O)cc1, the “hERG current change (%, negative = inhibition) at 10uM” value is reported as -2.09%. Cc1ccc(C(=O)NCc2ccco2)cc1S(=O)(=O)Nc1cccc(C)c1C was tested, and the “hERG current change (%, negative = inhibition) at 10uM” value was -32.2%. Cc1ccc(C(=O)NCCCNC(=O)c2ccccn2)cc1 was tested, and the “hERG current change (%, negative = inhibition) at 10uM” value was 5.5%. In the case of CCOCC(=O)Nc1cc([N+](=O)[O-])ccc1OC, the “hERG current change (%, negative = inhibition) at 10uM” value is reported as 15.7%.
